From PubChem BioAssay
Active and inactive are the calls of the source. Unless noted, the rule behind the calls is not given here.

Legend:
[1] = compounds binding Alexa647 anti-His antibody – biochemical, small-molecule microarray, 635 nm fluorescence, artefact control for SMM control protein annotation, primary screen (AID 1128); settings: higher = more signal;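 note: score merges feature fluorescence with signal-to-noise for each printed compound spot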
[2] = test system: Human papillomavirus type 1a E7 protein (residues 1-88); test: HPV1a E7 small-molecule binders, primary screen, biochemical, small-molecule microarray, residues 1-88, 635 nm (AID 1129); settings: small-molecule microarray binding, fluorescence 635 nm; higher = more signal
[3] = target: Focal adhesion kinase 1 (Homo sapiens) (UniProt Q05397); test: PTK2 protein binding on printed compound slides – biochemical, small-molecule microarray, 635/667 nm fluorescence, BSA, DTT, primary screen (AID 1130); settings: 635 nm fluorescence, higher = more signal;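 note: composite of spot emission at 667 nm and signal to noise over triplicate slides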
[4] = test system: Fibrinogen (Alexa647-labelled); test: Alexa647-fibrinogen binding to printed small molecules – biochemical, small-molecule microarray, 635/667 nm fluorescence, artefact control for SMM control-protein annotation, profiling panel (AID 1131); settings: fibrinogen-A647 binding fluorescence, higher = more signal;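 note: z-score merges 667 nm fluorescence with per-spot signal-to-noise over triplicate slides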
[5] = target: Follistatin (Homo sapiens) (UniProt P19883); test: FST protein binding to printed compounds – biochemical, small-molecule microarray, 635/667 nm fluorescence, primary screen (AID 1132); settings: 635 nm fluorescence, higher = more signal
[6] = target: Fibroblast growth factor 2 (Homo sapiens) (UniProt P09038); test: basic fibroblast growth factor binding to printed compounds – biochemical, small-molecule microarray, 635/667 nm fluorescence, primary screen (AID 1133); settings: FGF2, fluorescence 635/667, higher = more signal
[7] = JC-1 mitochondrial potential readout, lung cancer cells – cell-based, A549, JC-1 fluorescence, basal, 24 h, 100 nL, profiling panel (AID 1138); settings: higher = more signal;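 note: A549 lung adenocarcinoma cells under basal conditions with no added stimulus; test concentration not given here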
Lefty1 = Lefty1 protein binding to printed compounds – biochemical, small-molecule microarray, 635/667 nm fluorescence, primary screen (AID 1139); settings: fluorescence 635/667, higher = more signal
[8] = test system: wheat germ agglutinin (Triticum aestivum), Alexa647-labelled; test: Alexa647-WGA lectin binding to printed small molecules – biochemical, small-molecule microarray, 635/667 nm fluorescence, artefact control for SMM control-protein annotation, profiling panel (AID 1140); settings: WGA-A647 binding, 635 nm fluorescence, higher = more signal;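 note: score merges 667 nm feature emission with signal to noise over triplicate slides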
[9] = target: Luciferin 4-monooxygenase (Photinus pyralis) (UniProt P08659); test: inhibition of purified Photinus pyralis luciferase – biochemical, luminescence, purified enzyme, 2006 set, primary screen (AID 1141); settings: purified firefly luciferase, SteadyGlo luminescence, 30 min; higher = more signal, called active from +8 up or from −8 down;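 note: cell-free assay with purified firefly luciferase at 100 ng per well in PBS; test concentration not given here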
[10] = test system: Wnt5a (protein binding on small-molecule microarray); test: small molecules binding Wnt5a protein – biophysical, small-molecule microarray, 635/667 nm fluorescence, primary screen (AID 1142); settings: 635 nm fluorescence, higher = more signal;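 note: fluorescence read at 667 nm with signal to noise per printed feature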
[11] = ATP-based viability of Huh7 replicon cells – cell-based, CellTiter-Glo luminescence, basal, 48 h, cytotoxicity control for HCV replication inhibitor project, primary screen (AID 1143); settings: higher = more signal, called active from +8 up or from −8 down;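 note: Huh7 hepatoma cells carrying a hepatitis C replication reporter with no stimulus; test concentration not given here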
[12] = Pseudomonas biofilm growth suppression – PAO1 strain, BacTiter-Glo luminescence, LB-PBS, primary screen (AID 1144); settings: P. aeruginosa PAO1 biofilm, 12 h, higher = more signal
[13] = basal CRE-LacZ reporter activity in PC12 – cell-based, unstimulated, primary screen (AID 1145); settings: no forskolin, luminescence, 4.5 h, higher = more signal, called active from +8 up or from −8 down
[14] = forskolin-driven CRE-LacZ activity in PC12 – cell-based, CRE-LacZ reporter, forskolin-stimulated, primary screen (AID 1146); settings: luminescence, 4.5 h, higher = more signal, called active from +8 up or from −8 down;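 note: PC12 cells with 6xCRE LacZ reporter stimulated by forskolin 10 µM; beta-galactosidase reporter signal reflecting CREB driven transcription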
[15] = target: Streptavidin (Streptomyces avidinii) (UniProt P22629); test: compounds binding control protein streptavidin – biophysical, small-molecule microarray, 635/667 nm fluorescence, artefact control for SMM compound annotation, primary screen (AID 1147); settings: higher = more signal;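 note: signal reflects streptavidin binding to arrayed compounds as a control protein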
[16] = probe aInhba binding on compound microarray – biochemical, small-molecule microarray, 635/667 nm fluorescence, primary screen (AID 1148); settings: higher = more signal;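 note: score merges 667nm spot fluorescence with signal-to-noise for antibody binding to printed compounds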
Torsin-1A (Homo sapiens) [17] = target: Torsin-1A (Homo sapiens) (UniProt O14656); test: TOR1A wild-type binding on microarray – cell lysate, small-molecule microarray, lysate, 635/667 nm, primary screen (AID 1149); settings: COS7 hTOR1A-WT lysate, 635 nm fluorescence, higher = more signal
Torsin-1A (Homo sapiens) [18] = target: Torsin-1A (Homo sapiens) (UniProt O14656); test: torsin A mutant lysate binding on microarrays – cell lysate, small-molecule microarray, COS7 lysate, 635/667 nm fluorescence, primary screen (AID 1150); settings: COS7 hTOR1A mutant lysate, 635 nm fluorescence, higher = more signal;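 note: score pools 667 nm emission and signal to noise measuring lysate protein binding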
[19] = test system: Sonic hedgehog protein (Shh); test: Sonic hedgehog microarray binding compounds – biochemical, small-molecule microarray, 635/667 nm fluorescence, primary screen (AID 1151); settings: 635 nm fluorescence, higher = more signal;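 note: Shh protein binding to compounds spotted on small-molecule microarray slides; score combines spot fluorescence intensity with signal-to-noise across triplicate slides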

Sequence of Follistatin (Homo sapiens) (P19883 whole entry, looked up): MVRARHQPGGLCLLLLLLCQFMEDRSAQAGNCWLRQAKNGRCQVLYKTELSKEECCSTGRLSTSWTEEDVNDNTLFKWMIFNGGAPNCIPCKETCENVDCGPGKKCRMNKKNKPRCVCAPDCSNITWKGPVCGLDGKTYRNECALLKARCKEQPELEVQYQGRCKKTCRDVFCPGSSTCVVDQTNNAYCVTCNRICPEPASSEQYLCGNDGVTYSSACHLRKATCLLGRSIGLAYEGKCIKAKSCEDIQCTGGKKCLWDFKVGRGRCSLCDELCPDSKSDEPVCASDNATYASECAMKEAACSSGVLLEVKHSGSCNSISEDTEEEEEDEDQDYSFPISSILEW
Sequence of Fibroblast growth factor 2 (Homo sapiens) (P09038 whole entry, looked up): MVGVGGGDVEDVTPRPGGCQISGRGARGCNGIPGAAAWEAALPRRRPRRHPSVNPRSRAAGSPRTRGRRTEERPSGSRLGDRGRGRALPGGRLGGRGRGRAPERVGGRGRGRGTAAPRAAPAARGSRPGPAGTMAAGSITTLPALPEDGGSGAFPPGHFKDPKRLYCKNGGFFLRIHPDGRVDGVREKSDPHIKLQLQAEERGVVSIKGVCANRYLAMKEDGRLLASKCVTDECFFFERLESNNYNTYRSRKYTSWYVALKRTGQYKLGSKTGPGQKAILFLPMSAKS
Sequence of Focal adhesion kinase 1 (Homo sapiens) (Q05397 whole entry, looked up): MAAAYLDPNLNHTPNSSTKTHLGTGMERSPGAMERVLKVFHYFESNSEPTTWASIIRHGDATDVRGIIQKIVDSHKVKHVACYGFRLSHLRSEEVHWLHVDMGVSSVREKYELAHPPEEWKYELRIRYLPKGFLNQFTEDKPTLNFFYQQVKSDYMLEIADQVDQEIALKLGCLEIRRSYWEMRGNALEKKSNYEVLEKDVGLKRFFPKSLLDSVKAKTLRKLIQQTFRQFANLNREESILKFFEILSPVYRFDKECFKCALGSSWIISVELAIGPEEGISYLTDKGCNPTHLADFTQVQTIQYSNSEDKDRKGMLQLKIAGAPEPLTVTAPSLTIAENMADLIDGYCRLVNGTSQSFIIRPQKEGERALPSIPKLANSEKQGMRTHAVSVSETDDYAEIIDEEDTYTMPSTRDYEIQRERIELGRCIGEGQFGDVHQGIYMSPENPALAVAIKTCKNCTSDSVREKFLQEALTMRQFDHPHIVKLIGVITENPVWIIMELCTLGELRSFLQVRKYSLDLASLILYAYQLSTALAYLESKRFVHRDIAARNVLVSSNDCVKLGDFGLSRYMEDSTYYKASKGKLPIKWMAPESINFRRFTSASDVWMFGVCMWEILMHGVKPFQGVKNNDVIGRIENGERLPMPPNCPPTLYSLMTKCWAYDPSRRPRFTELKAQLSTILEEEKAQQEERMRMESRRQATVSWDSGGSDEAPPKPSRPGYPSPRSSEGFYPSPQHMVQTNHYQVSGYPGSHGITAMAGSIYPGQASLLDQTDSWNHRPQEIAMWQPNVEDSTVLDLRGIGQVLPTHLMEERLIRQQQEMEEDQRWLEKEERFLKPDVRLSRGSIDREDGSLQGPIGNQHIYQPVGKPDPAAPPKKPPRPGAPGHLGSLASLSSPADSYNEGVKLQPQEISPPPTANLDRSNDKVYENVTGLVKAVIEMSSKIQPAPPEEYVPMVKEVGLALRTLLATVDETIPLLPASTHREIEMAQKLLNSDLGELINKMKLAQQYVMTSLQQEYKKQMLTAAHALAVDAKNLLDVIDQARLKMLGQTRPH
Sequence of Torsin-1A (Homo sapiens) (O14656 whole entry, looked up): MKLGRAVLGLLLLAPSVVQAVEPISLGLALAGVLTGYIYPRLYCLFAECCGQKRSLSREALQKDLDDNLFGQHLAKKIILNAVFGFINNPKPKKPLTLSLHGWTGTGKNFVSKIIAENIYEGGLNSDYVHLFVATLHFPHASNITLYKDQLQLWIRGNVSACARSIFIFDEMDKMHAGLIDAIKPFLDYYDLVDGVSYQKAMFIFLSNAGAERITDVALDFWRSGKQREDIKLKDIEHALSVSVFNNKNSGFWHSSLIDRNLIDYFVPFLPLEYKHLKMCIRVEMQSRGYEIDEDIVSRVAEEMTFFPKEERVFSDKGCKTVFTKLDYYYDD
Sequence of Luciferin 4-monooxygenase (Photinus pyralis) (P08659 whole entry, looked up): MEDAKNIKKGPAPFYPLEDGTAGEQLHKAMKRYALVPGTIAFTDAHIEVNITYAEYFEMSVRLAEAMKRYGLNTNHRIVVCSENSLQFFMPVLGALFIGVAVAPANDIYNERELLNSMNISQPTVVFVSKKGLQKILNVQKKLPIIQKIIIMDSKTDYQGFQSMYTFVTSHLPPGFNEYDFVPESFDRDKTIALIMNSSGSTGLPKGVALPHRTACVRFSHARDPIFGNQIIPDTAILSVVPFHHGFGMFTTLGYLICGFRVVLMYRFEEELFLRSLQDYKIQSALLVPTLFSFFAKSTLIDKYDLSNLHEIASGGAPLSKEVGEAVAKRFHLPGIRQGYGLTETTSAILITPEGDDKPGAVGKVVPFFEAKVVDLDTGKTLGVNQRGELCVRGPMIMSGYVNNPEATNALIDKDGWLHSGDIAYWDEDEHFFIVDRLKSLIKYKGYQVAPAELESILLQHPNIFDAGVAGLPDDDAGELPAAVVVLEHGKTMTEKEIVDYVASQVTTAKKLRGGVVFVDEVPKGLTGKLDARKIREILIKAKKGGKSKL
Sequence of Streptavidin (Streptomyces avidinii) (P22629 whole entry, looked up): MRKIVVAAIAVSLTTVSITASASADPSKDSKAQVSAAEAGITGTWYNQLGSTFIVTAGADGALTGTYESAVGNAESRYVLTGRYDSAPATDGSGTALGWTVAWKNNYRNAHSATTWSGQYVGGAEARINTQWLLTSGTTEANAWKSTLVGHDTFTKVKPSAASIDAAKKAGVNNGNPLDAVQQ

| SMILES | composite z-score [1] | composite z-score [2] | composite z-score [3] | composite z-score [4] | composite z-score [5] | composite z-score [6] | z-score [7] | composite z-score (Lefty1) | composite z-score [8] | z-score [9] | composite z-score [10] | z-score [11] | z-score [12] | z-score [13] | z-score [14] | composite z-score [15] | composite z-score [16] | composite z-score (Torsin-1A (Homo sapiens) [17]) | composite z-score (Torsin-1A (Homo sapiens) [18]) | composite z-score [19] |
| --- | --- | --- | --- | --- | --- | --- | --- | --- | --- | --- | --- | --- | --- | --- | --- | --- | --- | --- | --- | --- |
| COCOc1ccc(Br)cc1C(=O)[C@@H]1O[C@H]1c1cccc(OC)c1 | -0.183 | 0.513 | 0.0147 | 0.488 | 0.339 | -0.0753 | 1.1 | 0.346 | 0.432 | -0.54 (inactive) | -0.202 | -1.97 (inactive) | 0.64 (inactive) | 1.2 (inactive) | -0.37 (inactive) | 0.015 | -0.149 | 0.736 | 0.437 | 0.349 |
| CC(CCN1CCCc2nc(C)c(C)cc21)=NOC(C)CN1CCCCc2nc(C)c(C)cc21 (stereo not given) | 0.363 | 1.2 | 0.687 | 0.567 | 1.27 | 0.785 | 0.539 | 0.91 | 0.829 | -0.0922 (inactive) | 0.277 | -0.466 (inactive) | -0.624 (inactive) | -0.31 (inactive) | 0.527 (inactive) | 0.666 | 0.0074 | -0.109 | 0.631 | 1.05 |
| O=C1[C@H]2[C@H]3[C@H](O)[C@H](O)CC(=NOC[C@@H](O)COCc4ccco4)[C@@H]3CC[C@H]2C(=O)N1C[C@@H]1CCCO1 | 0.142 | -0.12 | -0.288 | -0.652 | 0.907 | 1.34 | -0.00687 | 1.17 | -0.559 | 0.31 (inactive) | 0.149 | 0.0304 (inactive) | 0.835 (inactive) | -0.207 (inactive) | -0.0793 (inactive) | -0.0625 | -0.263 | 3.22 | 3.3 | 1.59 |
| CO[C@H]1COC(=O)CCC[C@@H](C)[C@H](OC)COC(=O)[C@@H]2CCCN2C(=O)CC=C[C@@H]1C | -0.278 | -0.779 | -0.682 | -0.759 | 1.33 | 1.18 | -0.738 | 1.44 | -0.207 | 1.19 (inactive) | 0.236 | -0.717 (inactive) | 0.55 (inactive) | -0.385 (inactive) | -0.0072 (inactive) | -0.44 | -0.101 | 2.64 | 1.05 | 2.06 |
| COC(=O)CC=C[C@@H](C)[C@@H](C=NOC[C@H]1O[C@H](c2ccccc2)C=C[C@@H]1Oc1ccc(OC)cc1)OC | 0.162 | -0.499 | -0.103 | -0.313 | 0.22 | -0.435 | 0.0691 | -0.0398 | -0.0524 | 0.4 (inactive) | 0.0372 | -0.193 (inactive) | 0.257 (inactive) | 1.34 (inactive) | 0.611 (inactive) | -0.682 | -0.208 | -0.52 | -0.305 | 0.161 |
| CON=CC[C@@H]1C=C[C@H](OC(C)=O)[C@@H](COC(C)=O)O1 | 0.0374 | -0.534 | 0.538 | -0.146 | 0.606 | 0.495 | 0.296 | 0.596 | 0.0389 | 0.218 (inactive) | 0.474 | 0.544 (inactive) | 0.667 (inactive) | -0.403 (inactive) | 0.46 (inactive) | -0.0091 | 0.102 | 0.611 | 0.592 | 0.783 |
| C#CCCCON=C1[C@H]2CCn3c(=O)n(C)c(=O)n3[C@H]2[C@H](O)[C@@H]2O[C@H]12 | 0.196 | 0.746 | -0.103 | 0.615 | 0.72 | 0.916 | 1 | 0.363 | -0.0602 | -1.25 (inactive) | 0.119 | 0.119 (inactive) | 0.806 (inactive) | 0.523 (inactive) | -0.149 (inactive) | 0.38 | 0.0471 | 0.326 | 0.693 | 0.837 |
| COc1ccc(O[C@H]2C=C[C@@H](c3ccccc3)O[C@@H]2CON=C(C)CCN2CCc3nc(-c4ccccc4)c(-c4ccccc4)cc3C2)cc1 | 1.38 | -0.536 | 0.119 | 0.948 | 0.477 | 0.0194 | 1.87 | 0.269 | 0.0216 | 0.84 (inactive) | -0.193 | -0.203 (inactive) | -0.18 (inactive) | 1.62 (inactive) | 0.703 (inactive) | 0.852 | -0.0719 | -0.449 | -0.199 | 0.194 |
| O=C1C[C@@H](O)[C@@H](O)[C@@H]2[C@@H]3C(=O)N(Cc4ccc5c(c4)OCO5)C(=O)[C@@H]3CC[C@H]12 | 0.324 | 0.923 | 0.381 | 0.735 | 0.243 | 0.19 | 0.733 | 0.428 | -0.203 | -0.56 (inactive) | -0.005 | -0.104 (inactive) | -0.396 (inactive) | 0.516 (inactive) | 0.244 (inactive) | 0.139 | -0.152 | 0.0825 | 0.339 | 0.256 |
| CCc1cc2c(nc1CC)CCN(CCC(C)=NO[C@@H](C)c1cn([C@H](CO)Cc3ccccc3)nn1)C2 | 1.62 | -0.452 | -0.0908 | 0.996 | 0.595 | 0.0391 | 2.07 | 0.529 | 0.307 | -0.896 (inactive) | -0.144 | -0.519 (inactive) | 0.434 (inactive) | -0.892 (inactive) | -1.03 (inactive) | 0.453 | -0.0087 | 1.1 | 0.216 | 0.961 |
